Rows were chosen to be rich in hits. Some 1.5% of all compounds tested hit in one or more screens of this group.
MEX-5 binding: C. elegans MEX-5 TCR-2 RNA binding activity; Q9XUB2; 300,000 tested, 0.38% active; activity score (negative = inhibition of binding), % at 10 µM; MEX-5/FITC-TCR2 RNA binding, fluorescence polarization; stronger effect = lower value;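 active = inhibition past about -25% in most replicates, and total fluorescence under double the plate's negative control median, limit read from the data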
MCL1-BIM inh: inhibitors of human MCL1 binding to BIM-BH3 peptide | Q07820 | GST-MCL1 / FITC-Bim-BH3 fluorescence polarization | inhibition, % at 10.9 µM | 320,000 tested, 0.68% active | AID 2057;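 active = inhibition above the mean inhibition of all tested compounds plus 3 SD, set per campaign, cut at about 40% in these data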;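 note: higher means more loss of mP so more displacement of Bim peptide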
GLD-1 TGE inh: GLD-1-TGE RNA interaction inhibition (C. elegans); AID 2280; inhibition, % at 5.96 µM; purified GLD-1 + fluorescein TGE RNA, fluorescence polarization; 320,000 tested, 0.44% active;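 active = percent inhibition above a per-plate cutoff, the plate mean of test compounds plus 3 SD, cut at about 30% in these data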
Target sequence (Q17339 whole entry, looked up): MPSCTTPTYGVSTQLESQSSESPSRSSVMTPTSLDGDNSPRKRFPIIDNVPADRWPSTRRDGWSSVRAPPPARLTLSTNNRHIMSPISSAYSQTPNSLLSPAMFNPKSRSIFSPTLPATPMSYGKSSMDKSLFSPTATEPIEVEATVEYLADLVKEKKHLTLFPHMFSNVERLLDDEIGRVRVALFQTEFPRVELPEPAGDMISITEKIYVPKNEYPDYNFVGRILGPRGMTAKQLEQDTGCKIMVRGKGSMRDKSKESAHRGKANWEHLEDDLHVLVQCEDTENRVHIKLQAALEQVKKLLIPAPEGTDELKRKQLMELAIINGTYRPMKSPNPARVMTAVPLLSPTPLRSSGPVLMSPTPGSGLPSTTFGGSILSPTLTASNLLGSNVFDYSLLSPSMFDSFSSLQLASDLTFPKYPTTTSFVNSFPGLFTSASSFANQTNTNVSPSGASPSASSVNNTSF
eLon inh: inhibitors of E. coli Lon protease; P0A9M0; purified E. coli Lon protease, fluorescence polarization; inhibition, % at 7.94 µM; 360,000 tested, 0.42% active; AID 602123; in the data active = inhibition above about 13%, passing the limit was not always enough
EBV gp42 block: blocks Epstein-Barr virus glycoprotein 42 binding. Q1HVG2. Fluorescence polarization binding assay, mP read-out. inhibition, % (tested at 21.74 µM). 220,000 tested, 0.42% active. AID 1085; in the data active = inhibition above about 50%
Bcl-xL primary: Bcl-xL (human) inhibition | Q07817 | GST-Bcl-xL / FITC-Bim BH3 peptide fluorescence polarization | inhibition, % at 10.9 µM | 320,000 tested, 0.7% active | AID 2129;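 active = inhibition above the mean of all tested compounds plus 3 SD, cutoff set per campaign, cut at about 30% in these data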;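 note: inhibitors lower millipolarization by displacing the labeled peptide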
Target sequence (Q07817 whole entry, looked up): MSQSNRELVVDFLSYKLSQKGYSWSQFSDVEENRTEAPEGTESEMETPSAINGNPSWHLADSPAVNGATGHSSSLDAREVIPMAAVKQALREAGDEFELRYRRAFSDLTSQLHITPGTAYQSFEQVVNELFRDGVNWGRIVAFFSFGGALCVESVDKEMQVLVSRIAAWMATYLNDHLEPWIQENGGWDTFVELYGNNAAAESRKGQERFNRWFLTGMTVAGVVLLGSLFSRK
Each line names hits and unclear results; the compound was inactive in the other large screens.

COC(=O)c1ccc(COc2ccc(/C=C(\C#N)c3nc4ccccc4[nH]3)cc2OC)o1	MEX-5 binding -30
Brc1ccc(NC2=Nc3ccccc3CC2)cc1	Bcl-xL primary 41
O=C(NCc1ccccc1)c1cc(C2CCCN(C(=O)c3ccc4c(c3)CCO4)C2)on1 (stereo unspecified)	none (no result: MEX-5 binding, MCL1-BIM inh, GLD-1 TGE inh, EBV gp42 block, Bcl-xL primary)
N#Cc1c(-c2cccnc2)cc(-c2ccccc2)nc1N	none
COc1ccc(C)cc1NC(=O)CN(C)S(=O)(=O)c1ccc2c(c1)CC(C)N2C(C)=O (stereo unspecified)	none (no result: EBV gp42 block)
O=c1[nH]cnc2c1ncn2C1OC(CO)CC1F (stereo unspecified)	none (no result: MEX-5 binding, MCL1-BIM inh, GLD-1 TGE inh, EBV gp42 block, Bcl-xL primary)
O=C(NNc1ccccc1)C(=O)NNS(=O)(=O)c1ccc([N+](=O)[O-])cc1	MEX-5 binding -35
O=c1[nH][nH]c2cc(=O)n(-c3ccc(Cl)cc3)nc12	MEX-5 binding -32.1
Cc1[nH]c(=O)[nH]c(=O)c1CSCC(=O)OCC(=O)Nc1ccccn1	EBV gp42 block 51
NC(=O)c1snnc1-c1ccccc1	MEX-5 binding -29
COc1ccc(C(C#N)=Cc2ccc(OC)c(OC)c2)cc1	none (no result: MEX-5 binding, MCL1-BIM inh, GLD-1 TGE inh, EBV gp42 block, Bcl-xL primary)
CC(OC(=O)CCN=C1NS(=O)(=O)c2ccccc21)C(=O)Nc1ccc(F)cc1 (stereo unspecified)	none (no result: EBV gp42 block)
COc1ccc(S(=O)(=O)NC2CC2)cc1-n1cnnn1	none
CCOCCCNc1nc2c(C)cccn2c(=O)c1/C=C1\SC(=S)N(C(C)CC)C1=O (stereo unspecified)	MEX-5 binding inconclusive, EBV gp42 block 133
CCCN(CC(=O)Nc1ccc(F)c(F)c1F)C(=O)CN1C(=O)NC2(CCCCC2)C1=O	none (no result: MEX-5 binding, MCL1-BIM inh, GLD-1 TGE inh, EBV gp42 block, Bcl-xL primary)
CC(C)OC(=O)C[N+](C)(C)CCN1C(=O)C2C(c3ccccc3)C=CC(c3ccccc3)C2C1=O (stereo unspecified)	GLD-1 TGE inh 55
COc1ccc(CN2CCCC(C(=O)Nc3cccc(-n4cccn4)c3)C2)c(F)c1 (stereo unspecified)	none (no result: EBV gp42 block)
CN(C)c1ccc(C(=S)N2CCNCC2)cc1	none
COc1ccc(C=NNc2nc3ccccc3s2)cc1	none (no result: MEX-5 binding, MCL1-BIM inh, GLD-1 TGE inh, EBV gp42 block, Bcl-xL primary)
CCC1=NN2C(=N)/C(=C\c3cccn3-c3ccc(Br)cc3)C(=O)N=C2S1	EBV gp42 block 59 (no result: MCL1-BIM inh, GLD-1 TGE inh, Bcl-xL primary)
Cc1cc(NC(=O)CSc2nc3c(c(=O)n2CCc2ccccc2)SC(C)C3)no1 (stereo unspecified)	Bcl-xL primary 31
CCNC(=S)NC(=NCc1cccnc1)Nc1nc(C)cc(C)n1	MCL1-BIM inh 46, Bcl-xL primary 38 (no result: EBV gp42 block)
O=C(CNC(=O)c1ccc(Cl)c([N+](=O)[O-])c1)OC1CCCCC1=O (stereo unspecified)	none (no result: EBV gp42 block)
CCOc1c(C=C(C#N)C#N)c2ccccc2n1CC	MEX-5 binding -39
CC(C)N1C(=S)SC(C)(C)C1n1oc(=O)n(-c2cccc(Cl)c2)c1=O (stereo unspecified)	Bcl-xL primary 129
CC(C)(O)C(=O)NNC(=S)NCc1ccco1	MEX-5 binding -32
CCOc1ccc(/C=C/C2=Cc3c(sc(NC(=O)CSc4n[nH]c(N)n4)c3C#N)C(C)(C)C2)cc1	GLD-1 TGE inh 31
Cc1ccc(S(=O)(=O)NC(C(=O)Oc2ccc3c(C(F)(F)F)cc(=O)oc3c2)c2ccccc2)cc1 (stereo unspecified)	MCL1-BIM inh 42, GLD-1 TGE inh 47, Bcl-xL primary 45
CC(=O)O[C@@]1(C)C[C@@H](O)[C@]2(O)C=CO[C@@H](O[C@@H]3O[C@H](CO)[C@@H](O)[C@H](O)[C@H]3O)[C@@H]21	none (no result: MEX-5 binding, EBV gp42 block)
O=CNCc1nc2ccccc2n1CCc1ccccc1	none (no result: EBV gp42 block)
COc1ccc(NC(=O)CCSCCc2ccccn2)cc1OC	none
CCC1=NN2C(=N)/C(=C\c3cccn3-c3ccc(Cl)cc3)C(=O)N=C2S1	none
CC1=NOC(=O)/C1=C\c1ccc(-c2cc(Cl)ccc2Cl)o1	EBV gp42 block 95
CN1CCN(C2=Nc3cc(Cl)ccc3Nc3ccccc32)CC1	none
COc1cc(N2CCCC2)c(OC)cc1/C=C(/C#N)c1ccc(F)cc1	EBV gp42 block 139
CC/C(=N/Nc1cccc(C)c1)c1cnnc(SC)n1	MEX-5 binding -33, Bcl-xL primary 46
COc1ccc(CNC(=O)COC(=O)c2ccc(S(=O)(=O)NCc3ccco3)cc2)cc1	none (no result: MEX-5 binding, MCL1-BIM inh, EBV gp42 block, Bcl-xL primary)
CCOC(=O)N1CCN(c2nc3ccccc3nc2C(C#N)S(=O)(=O)c2ccc(C)cc2)CC1 (stereo unspecified)	MEX-5 binding -35
COc1ccccc1NC(=O)CC(c1ccc(OC(C)C)cc1)c1ccccc1OC (stereo unspecified)	EBV gp42 block 70
Cc1ccc(-c2nc(COC(=O)C3=NN(c4ccccc4)C(=O)CC3)cs2)cc1	none (no result: MEX-5 binding, EBV gp42 block)
CC1(C)CC(=O)C2=C(C1)OC(N)=C(C#N)C2c1ccc[nH]1 (stereo unspecified)	Bcl-xL primary 33
O=C(COC(=O)COc1ccc2ccccc2c1)NCC(F)(F)F	none
COc1ccc(CCCNC(=O)C2(C)Cc3c(-c4cccc(C(N)=O)c4)ccnc3O2)cc1 (stereo unspecified)	none (no result: MEX-5 binding, MCL1-BIM inh, GLD-1 TGE inh, EBV gp42 block, Bcl-xL primary)
CC(C)N1CCc2c(sc(NC(=O)c3ccc4ccccc4c3)c2C(N)=O)C1	MEX-5 binding -37 (no result: EBV gp42 block)
CCn1c(C)nnc1SCC(=O)Nc1ccc(N2CCOCC2)cc1	none (no result: EBV gp42 block)
COCC(=O)Nc1nnc(-c2ccc(C(C)(C)C)cc2)s1	none
CC[C@H](C)/C=C(C)/C=C/C1=CC2=CC(=O)[C@]3(C)OC(=O)[C@@H](C(C)=O)[C@@H]3C2=CO1	MCL1-BIM inh 47, GLD-1 TGE inh 34, Bcl-xL primary 38
N#CCN(N=Nc1ccccc1)c1ccccc1	none (no result: EBV gp42 block)
CCN(CC)CCCN1C=C2C(=O)C(C)(OC(=O)CCC(=O)OC)C(=O)C(Br)=C2C=C1c1ccc(OC)cc1 (stereo unspecified)	Bcl-xL primary 31 (no result: EBV gp42 block)
CC(=O)Nc1ccc(OS(=O)(=O)c2ccc(Cl)cc2)cc1	none (no result: EBV gp42 block)
COc1cccc(C(C)(O)c2nc(-c3ccc(S(C)(=O)=O)cc3)cs2)c1 (stereo unspecified)	none (no result: MEX-5 binding, MCL1-BIM inh, GLD-1 TGE inh, EBV gp42 block, Bcl-xL primary)
O=C(O)CCN1C(=O)/C(=C/c2ccc(-c3nc4ccccc4s3)o2)SC1=S	MEX-5 binding inconclusive
Cc1ccc(N2C(=O)CC(NNC(=O)Cc3ccc(F)cc3)C2=O)cc1Cl (stereo unspecified)	none
S=c1[nH]nc(-c2ccccn2)n1/N=C/c1ccccc1	none
CC(=O)Nc1nc2n(n1)C(c1ccc(F)cc1)C=C(c1ccccc1)N2 (stereo unspecified)	MCL1-BIM inh 47, GLD-1 TGE inh 37, Bcl-xL primary 52
CC(=O)CC1(C)OC(N)=C(C#N)C1(C#N)C#N (stereo unspecified)	GLD-1 TGE inh 57, Bcl-xL primary 45 (no result: EBV gp42 block)
COc1cc2c3nnc(-c4ccc(F)cc4)c-3cn(Cc3ccc(C)cc3)c2cc1OC	MEX-5 binding inconclusive
Cc1ccccc1C1C(C#N)=C2NC(=O)c3c(sc4c3CCCCC4)N2C2=C1C(=O)CC(C)(C)C2 (stereo unspecified)	MEX-5 binding inconclusive, GLD-1 TGE inh 101 (no result: eLon inh)
CC1(C)CC(NC(=O)c2cccc(S(=O)(=O)N(Cc3ccccc3)c3ccccc3)c2)CC(C)(C)N1	none (no result: EBV gp42 block)
CC1C(=O)NN=C1C(=O)N/N=C\c1ccc(O)cc1O (stereo unspecified)	MEX-5 binding -62
Oc1ccc(/C=N/NC(=S)Nc2cccnc2)cc1O	MEX-5 binding -45, MCL1-BIM inh 47
COc1ccc(NC(=O)/C=C/c2ccc(Br)o2)cn1	none
CCN=c1scc(C)n1/N=C/c1cc(Br)c(O)c(Br)c1	none

Source: PubChem BioAssay (several laboratories)
